The values below come from PubChem BioAssay (NCI).

Structures are written as SMILES. This is part of a sample that, as a whole, favours compounds with a hit. Of some 83,000 tested, about 20% had one in any assay.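 The endpoint reported here, percent growth, reads 100 for growth as untreated, 0 for no net growth and -100 for all cells dead.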 A number with no mark means an inactive call. Activity calls are given as the source filed them. Rule for the calls: active = growth percent below 10; inactive = the rest.

Test systems include NCI-H23 lung; NCI-H226 lung; NCI-H322M lung; HOP-62 NSCLC; NCI-H460 lung; HOP-92 NSCLC; NCI-H522 lung; A549/ATCC NSCLC; 786-0 renal; COLO 205 colon; DU-145 prostate; K-562 leukemia; MALME-3M melanoma; MDA-MB-231 breast; RXF 393 renal; SF-268 CNS; SF-295 CNS; SF-539 CNS; UACC-257 melanoma; M14 melanoma.
Assay in all cases: NCI-60 one-dose screen, 48 h (100 = growth as untreated, 0 = no growth, -100 = all killed)
Holding throughout (details): 10 µM unless noted

For `COc1cccc(/C=C/C(=O)c2cc3c(N)c(C(=O)Nc4cccc(Cl)c4C)sc3nc2C)c1`, the growth with NCI-H23 lung is 20.4%; with NCI-H226 lung, -23.6% (active); with NCI-H322M lung, 7.75% (active); with HOP-62 NSCLC, -24.1% (active); with NCI-H460 lung, -23.5% (active); in the assay on HOP-92 NSCLC, 20.3%. Moreover, the growth with NCI-H522 lung was -69.7% (active); in the assay with A549/ATCC NSCLC, 3.76% (active); in the assay on 786-0 renal, -43.8% (active); in the assay on COLO 205 colon, -27.1% (active); in the assay on DU-145 prostate, 4.37% (active); with K-562 leukemia it was 11%. The growth was 14.7% in the assay with MALME-3M melanoma; -26.5% (active) in the assay on MDA-MB-231 breast; -71% (active) in the assay with RXF 393 renal; 10.1% in the assay on SF-268 CNS; 5.12% (active) in the assay with SF-295 CNS; -36% (active) in the assay with SF-539 CNS. Moreover, in the assay with UACC-257 melanoma, the growth was 57.4%.
Take `Cc1ccc(/C=C2\CN(C(=O)C(Cl)Cl)C/C(=C\c3ccc(C)cc3)C2=O)cc1`: the growth is -35.9% (active) in the assay with NCI-H23 lung; -11.7% (active) in the assay with NCI-H226 lung; -53.7% (active) in the assay on NCI-H322M lung; -16.4% (active) in the assay on HOP-62 NSCLC; -56.1% (active) in the assay on NCI-H460 lung; -47.9% (active) in the assay on HOP-92 NSCLC. The growth with NCI-H522 lung is -37.3% (active); in the assay with A549/ATCC NSCLC it was 2.86% (active); in the assay on 786-0 renal, -68.6% (active); in the assay on COLO 205 colon, -63% (active); in the assay on DU-145 prostate, -82.7% (active); in the assay on K-562 leukemia it was -0.0477% (active). In addition, the growth in the assay with MALME-3M melanoma was -56.5% (active); with MDA-MB-231 breast it was -3.27% (active); with RXF 393 renal, -88.1% (active); in the assay on SF-268 CNS it was -20.4% (active); in the assay with SF-295 CNS, -7.46% (active); in the assay with SF-539 CNS it was -86.4% (active). The growth with UACC-257 melanoma was -33.1% (active).
As for `Cc1ccc(-c2csc(NC(=O)N3CCN(c4cc5c(cc4F)c(=O)c(C(=O)O)cn5C4CC4)CC3)n2)cc1`, the growth was 4.84% (active) in the assay on NCI-H23 lung; 14.5% with NCI-H226 lung; 9.12% (active) in the assay with NCI-H322M lung; 12.6% in the assay on HOP-62 NSCLC; 19.6% in the assay with NCI-H460 lung; -12.6% (active) with HOP-92 NSCLC. Moreover, the growth is -5.07% (active) with NCI-H522 lung; 11.1% in the assay with A549/ATCC NSCLC; 28.9% in the assay on 786-0 renal; 11.9% with COLO 205 colon; 16.3% with DU-145 prostate; 17.1% in the assay with K-562 leukemia. Moreover, the growth was -3.8% (active) with MALME-3M melanoma; 17.5% with MDA-MB-231 breast; 26.6% in the assay on RXF 393 renal; 24.3% in the assay on SF-268 CNS; 4.88% (active) in the assay with SF-295 CNS; 26.7% in the assay with SF-539 CNS. Further, in the assay on UACC-257 melanoma, the growth was -4.73% (active).
As for `COc1cc(/C=C2\CN(S(=O)(=O)c3ccc(C)cc3)C/C(=C\c3cc(CN4CCCCC4)c(O)c(OC)c3)C2=O)cc(CN2CCCCC2)c1O`, the growth in the assay with NCI-H23 lung is -64% (active); in the assay on NCI-H226 lung it was -52.5% (active); in the assay with NCI-H322M lung, -74.4% (active); in the assay with HOP-62 NSCLC, -81.7% (active); with NCI-H460 lung it was -72.5% (active); with HOP-92 NSCLC, -75.3% (active). For the same molecule, the growth in the assay with NCI-H522 lung was -58% (active); in the assay on A549/ATCC NSCLC it was -84.9% (active); in the assay on 786-0 renal it was -65.4% (active); with COLO 205 colon, -90.2% (active); in the assay with DU-145 prostate, -88.1% (active); in the assay on K-562 leukemia, -24.2% (active). For the same molecule, the growth was -82.4% (active) in the assay on MALME-3M melanoma; -73.1% (active) in the assay on MDA-MB-231 breast; -72.1% (active) in the assay with RXF 393 renal; -61.1% (active) with SF-268 CNS; -74.7% (active) with SF-295 CNS; -84.8% (active) with SF-539 CNS. In addition, the growth in the assay with UACC-257 melanoma is -89.6% (active).
On to `CSCCC(NC(=O)c1ccccc1)C(=O)N/N=C1\S/C(=C/c2ccc(Cl)cc2)C(=O)N1C` (stereo not drawn), for which the growth is 90% in the assay on NCI-H23 lung; 86.9% in the assay on NCI-H226 lung; 90.4% with NCI-H322M lung; 33.9% in the assay on HOP-62 NSCLC; 95.9% in the assay on NCI-H460 lung; 70.8% with HOP-92 NSCLC. Moreover, the growth in the assay on NCI-H522 lung is 80.7%; with A549/ATCC NSCLC, 79.9%; in the assay on 786-0 renal, 91.4%; in the assay on COLO 205 colon, 101%; in the assay with DU-145 prostate, 75.1%; in the assay on K-562 leukemia it was 41.6%. Also, the growth in the assay with MALME-3M melanoma is 83.3%; in the assay on MDA-MB-231 breast, 75.6%; with RXF 393 renal, 75.5%; in the assay on SF-268 CNS, 74.1%; with SF-295 CNS it was 75.2%; with SF-539 CNS, 93.5%. In the assay with UACC-257 melanoma, the growth is 89.8%.
On to `C=C(CN1CC=CCC1)[C@@H]1CC[C@]2(CO)CC[C@]3(C)[C@H](CC[C@@H]4[C@@]5(C)CC[C@H](O)C(C)(C)[C@@H]5CC[C@]43C)[C@@H]12`, for which the growth is 101% with NCI-H23 lung; 97.4% in the assay on NCI-H226 lung; 110% with NCI-H322M lung; 104% in the assay with HOP-62 NSCLC; 96.2% with NCI-H460 lung; 92.4% with HOP-92 NSCLC. Besides, the growth in the assay on NCI-H522 lung was 96%; in the assay on A549/ATCC NSCLC it was 94.8%; in the assay with 786-0 renal, 113%; in the assay with COLO 205 colon, 108%; in the assay with DU-145 prostate it was 106%; in the assay with K-562 leukemia, 77%. Also, the growth with MALME-3M melanoma is 101%; in the assay with MDA-MB-231 breast, 116%; with RXF 393 renal, 106%; in the assay on SF-268 CNS, 101%; with SF-295 CNS it was 102%; in the assay on SF-539 CNS, 91.1%. Besides, the growth with UACC-257 melanoma was 111%.
Regarding `CCCCCCCCCCCCCCCCCCOc1ccccc1CC(=O)OCC[N+]1(C)CCOCC1`, the growth in the assay on NCI-H23 lung was 66.5%; in the assay with NCI-H226 lung it was 49.8%; in the assay on NCI-H322M lung, 79.8%; in the assay with HOP-62 NSCLC it was 55.6%; in the assay with NCI-H460 lung, 69.2%; in the assay on HOP-92 NSCLC, 44.2%. The growth in the assay with NCI-H522 lung was 39.9%; in the assay with A549/ATCC NSCLC it was 62.6%; with 786-0 renal, 68.3%; with COLO 205 colon it was 65.6%; in the assay with DU-145 prostate, 70.8%; in the assay on K-562 leukemia, 58%. For the same molecule, the growth in the assay with MALME-3M melanoma is 67.2%; in the assay on MDA-MB-231 breast, 49.8%; in the assay on RXF 393 renal, 1.62% (active); in the assay on SF-268 CNS, 36.2%; in the assay with SF-295 CNS, 87.3%; with SF-539 CNS, 71.6%. Moreover, the growth in the assay with UACC-257 melanoma was 103%.
Turning to `CCN(CC)c1ccc(/C=N\NC(=O)c2cccc(Nc3ccnc(C(F)(F)F)c3)c2)c(O)c1`, the growth in the assay with NCI-H23 lung was 39.5%; in the assay with NCI-H226 lung, -3.12% (active); in the assay with NCI-H322M lung, 33%; with HOP-62 NSCLC it was 29.5%; with NCI-H460 lung, 1.17% (active); with HOP-92 NSCLC, 20.6%. Further, the growth is 41.5% in the assay with NCI-H522 lung; 31.3% in the assay with A549/ATCC NSCLC; 5.84% (active) in the assay on 786-0 renal; -0.627% (active) with COLO 205 colon; 23.1% in the assay with DU-145 prostate; 92.3% with K-562 leukemia. The growth with MALME-3M melanoma is 24.4%; in the assay on MDA-MB-231 breast, 13.6%; with RXF 393 renal, -1.92% (active); with SF-268 CNS it was 10.3%; in the assay with SF-295 CNS, 16.8%; in the assay with SF-539 CNS it was -38.9% (active). Also, the values for the growth in the assay with UACC-257 melanoma and in the assay on M14 melanoma were 27.3% and 21.2%, respectively.
